# Reference: PubChem BioAssay (Tox21)
# A number with no mark means an inactive call. Inconclusive results are not listed. The source made the active and inactive calls. Calls come from the whole dose curve; as a rule, active = well fitted curve in the direction sought with a large enough effect in the repeat runs; inconclusive = weak or mixed curves; inactive = no such curve, though single readings can be large; an effect the other way counts as inactive or inconclusive.
# Assays:
# [1] = A CellTox Green Cytotoxicity Assay to monitor cytotoxicity in HEK293 cells - 40 hour (AID 1224871); note: nearly all actives have a fitted effect of over 45% in size; note: potency is the fitted concentration of half-maximal effect
# How it was run: (§1)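 Read-out: fluorescence of a cell-impermeant cyanine dye staining DNA of dead cells, proportional to cytotoxicity. HEK293, 600 cells/well with reagent, compound (23 nL DMSO) added after 5 h; reads at 0, 8, 16, 24, 32, 40 h.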
# [2] = qHTS RealTime-Glo MT Cell Viability Assay in HEK293 cells - 16 hour (AID 1224872); note: nearly all actives have a fitted effect of over 50% in size; note: potency is the fitted concentration of half-maximal effect
# How it was run: (§2)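 HEK293 cells were seeded at 600 cells/well together with NanoLuc luciferase and cell-permeant prosubstrate, preincubated 5 h at 37 C/5% CO2, then given compound in DMSO by pintool. Luminescence from viable-cell prosubstrate reduction was read repeatedly over 40 h.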
# [3] = qHTS RealTime-Glo MT Cell Viability Assay in HepG2 cells - 8 hour (AID 1224873); note: nearly all actives have a fitted effect of over 55% in size; note: potency is the fitted concentration of half-maximal effect
# How it was run: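 HepG2 cells (600/well) mixed with RealTime-Glo MT reagent, settled 5 h at 37 C/5% CO2 before compound addition. Nonlytic NanoLuc luminescence from viable-cell prosubstrate reduction read repeatedly during 40 h treatment at 37 C.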
# [4] = qHTS RealTime-Glo MT Cell Viability Assay in HEK293 cells - 40 hour (AID 1224874); conditions: RealTime-Glo luminescence; max response: active compounds read low; note: potency is the fitted concentration of half-maximal effect; nearly all actives have a fitted effect of over 50% in size
# How it was run: (§3)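 Luminescence readout at each listed time point; HEK293, 600 cells/well, RealTime-Glo MT reagent added with cells; compounds pinned (23 nL in DMSO) after 5 h at 37 C; continuous culture at 37 C.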
# [5] = A CellTox Green Cytotoxicity Assay to monitor cytotoxicity in HEK293 cells - 24 hour (AID 1224875); note: nearly all actives have a fitted effect of over 45% in size; note: potency is the fitted concentration of half-maximal effect
# How it was run: as §1
# [6] = A CellTox Green Cytotoxicity Assay to monitor cytotoxicity in HepG2 cells - 24 hour (AID 1224878); note: nearly all actives have a fitted effect of over 45% in size; note: potency is the fitted concentration of half-maximal effect
# How it was run: (§4)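 HepG2, 600 cells/well premixed w/ CellTox Green; 5 h settle, 37 C/5% CO2; pintool cpd add (DMSO); 37 C, 40 h; fluorescence read at 0, 8, 16, 24, 32, 40 h.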
# [7] = A CellTox Green Cytotoxicity Assay to monitor cytotoxicity in HepG2 cells - 40 hour (AID 1224879); note: nearly all actives have a fitted effect of over 40% in size; note: potency is the fitted concentration of half-maximal effect
# How it was run: as §4
# [8] = qHTS RealTime-Glo MT Cell Viability Assay in HEK293 cells - 0 hour (AID 1224880); note: top concentration of the series differs between compounds; nearly all actives have a fitted effect of over 45% in size
# How it was run: as §3
# [9] = A CellTox Green Cytotoxicity Assay to monitor cytotoxicity in HEK293 cells - 32 hour (AID 1224881); note: nearly all actives have a fitted effect of over 40% in size; note: potency is the fitted concentration of half-maximal effect
# How it was run: as §1
# [10] = A CellTox Green Cytotoxicity Assay to monitor cytotoxicity in HepG2 cells - 0 hour (AID 1224882); note: nearly all actives have a fitted effect of over 35% in size; note: potency is the fitted concentration of half-maximal effect
# How it was run: as §4
# [11] = A CellTox Green Cytotoxicity Assay to monitor cytotoxicity in HepG2 cells - 32 hour (AID 1224883); note: nearly all actives have a fitted effect of over 50% in size; note: potency is the fitted concentration of half-maximal effect
# How it was run: as §4
# [12] = A CellTox Green Cytotoxicity Assay to monitor cytotoxicity in HEK293 cells - 8 hour (AID 1224884); note: nearly all actives have a fitted effect of over 35% in size; note: potency is the fitted concentration of half-maximal effect
# How it was run: as §1
# [13] = qHTS RealTime-Glo MT Cell Viability Assay in HEK293 cells - 24 hour (AID 1224886); note: potency is the fitted concentration of half-maximal effect; nearly all actives have a fitted effect of over 50% in size
# How it was run: as §2
# [14] = qHTS RealTime-Glo MT Cell Viability Assay in HEK293 cells - 8 hour (AID 1224887); note: nearly all actives have a fitted effect of over 50% in size; note: potency is the fitted concentration of half-maximal effect
# How it was run: as §3
# [15] = A CellTox Green Cytotoxicity Assay to monitor cytotoxicity in HEK293 cells - 16 hour (AID 1224888); note: nearly all actives have a fitted effect of over 35% in size; note: potency is the fitted concentration of half-maximal effect
# How it was run: as §1
# [16] = qHTS RealTime-Glo MT Cell Viability Assay in HepG2 cells - 0 hour (AID 1224889); note: nearly all actives have a fitted effect of over 50% in size; note: potency is the fitted concentration of half-maximal effect
# How it was run: (§5)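 HepG2 cells were seeded at 600 cells/well together with NanoLuc luciferase and a cell-permeant prosubstrate, preincubated 5 h at 37 C/5% CO2, then pin-dosed with compounds in DMSO. Nonlytic luminescence from viable cells was read at each time point.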
# [17] = A CellTox Green Cytotoxicity Assay to monitor cytotoxicity in HepG2 cells - 8 hour (AID 1224890); note: nearly all actives have a fitted effect of over 45% in size; note: potency is the fitted concentration of half-maximal effect
# How it was run: as §4
# [18] = qHTS RealTime-Glo MT Cell Viability Assay in HepG2 cells - 32 hour (AID 1224877); note: nearly all actives have a fitted effect of over 55% in size; note: potency is the fitted concentration of half-maximal effect
# How it was run: as §5
# [19] = A CellTox Green Cytotoxicity Assay to monitor cytotoxicity in HepG2 cells - 16 hour (AID 1224876); note: nearly all actives have a fitted effect of over 45% in size; note: potency is the fitted concentration of half-maximal effect
# How it was run: as §4
# [20] = qHTS RealTime-Glo MT Cell Viability Assay in HepG2 cells - 16 hour (AID 1224885); note: nearly all actives have a fitted effect of over 50% in size; note: potency is the fitted concentration of half-maximal effect
# How it was run: as §5
Compound,Potency [1],Potency [2],Potency [3],Potency [4],Potency [5],Potency [6],Potency [7],Potency [8],Potency [9],Potency [10],Potency [11],Potency [12],Potency [13],Potency [14],Potency [15],Potency [16],Potency [17],Potency [18],Potency [19],Potency [20]
Cc1cc(O)c(C(C)(C)C)cc1Sc1cc(C(C)(C)C)c(O)cc1C,54.8 µM (active),24.5 µM (active),43.6 µM (active),21.8 µM (active),48.9 µM (active),54.8 µM (active),48.9 µM (active),inactive,54.8 µM (active),inactive,61.5 µM (active),inactive,21.8 µM (active),24.5 µM (active),inactive,inactive,inactive,–,–,–
CC(=O)N1CCN(c2ccc(OC[C@H]3CO[C@](Cn4ccnc4)(c4ccc(Cl)cc4Cl)O3)cc2)CC1,49 µM (active),21.9 µM (active),49 µM (active),21.9 µM (active),43.6 µM (active),–,54.9 µM (active),–,49 µM (active),inactive,49 µM (active),–,21.9 µM (active),24.5 µM (active),49 µM (active),24.5 µM (active),inactive,49 µM (active),–,–
CNC(=O)c1ccccc1,inactive,inactive,inactive,–,inactive,inactive,inactive,inactive,inactive,inactive,inactive,inactive,–,inactive,inactive,inactive,inactive,inactive,inactive,inactive
Cc1cc(O)c(C(C)(C)C)cc1C(C)(C)C,24.5 µM (active),19.5 µM (active),38.9 µM (active),–,24.5 µM (active),21.9 µM (active),24.5 µM (active),inactive,24.5 µM (active),inactive,–,19.5 µM (active),19.5 µM (active),13.8 µM (active),34.7 µM (active),inactive,24.5 µM (active),43.6 µM (active),21.9 µM (active),43.6 µM (active)
OCCN(CCO)c1nc(N2CCCCC2)c2nc(N(CCO)CCO)nc(N3CCCCC3)c2n1,19 µM (active),–,inactive,26.8 µM (active),21.3 µM (active),23.9 µM (active),23.9 µM (active),–,19 µM (active),23.9 µM (active),23.9 µM (active),21.3 µM (active),–,–,12 µM (active),inactive,23.9 µM (active),inactive,23.9 µM (active),inactive
O=C1Cc2cc(CCN3CCN(c4nsc5ccccc45)CC3)c(Cl)cc2N1,26.8 µM (active),23.9 µM (active),–,–,–,–,–,inactive,–,inactive,–,–,23.9 µM (active),–,–,inactive,inactive,–,–,–
CCOc1nc2cccc(C(=O)OC(C)OC(=O)OC3CCCCC3)c2n1Cc1ccc(-c2ccccc2-c2nn[nH]n2)cc1 (stereo unspecified),30.9 µM (active),11 µM (active),–,–,34.6 µM (active),43.6 µM (active),43.6 µM (active),–,30.9 µM (active),–,43.6 µM (active),–,9.76 µM (active),8.7 µM (active),34.6 µM (active),–,–,–,–,–
N=C1N=C(N)c2ccccc21,inactive,–,inactive,24.5 µM (active),inactive,–,43.6 µM (active),inactive,inactive,inactive,–,inactive,24.5 µM (active),inactive,inactive,inactive,inactive,–,inactive,–
